This is a sample that favours compounds with a hit; in the whole collection about 2.1% have one here.
AF4-AF9 inh – blocks AF4 peptide binding to human AF9. actives 0.47% (n = 350,000). inhibition, % at 10 µM. AID 651704. P42568. AlphaScreen, biotin-AF4 peptide binding to FLAG-AF9;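 active means every replicate reaching a set inhibition limit, whatever the replicate mean, cut at about 25% in these data; inconclusive means mean inhibition reaches that limit but some replicates miss it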;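 further: 0% = plate neutral control median and 100% = total signal loss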
GSIS activator – GLuc luminescence reporter in INS-1E cells, primary screen for activators of glucose-dependent secretion of insulin | activation, % at 16.6 µM | actives 0.61% (n = 370,000) | AID 743287 | INS-1E GLuc reporter insulin secretion, 2-3 h;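 active means lowest replicate activation of at least 40%, so every replicate reaches that level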;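 further: 0% = median of neutral control wells and 100% = median of IBMX positive control wells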
NSD2 HMT inh – inhibitors of human histone methyltransferase NSD2. inhibition, % at 12.5 µM. NSD2 peptide methylation, AlphaScreen, 120 min. O96028. actives 0.54% (n = 310,000); in the data active means inhibition above about 50%
Target sequence (O96028 whole entry, looked up): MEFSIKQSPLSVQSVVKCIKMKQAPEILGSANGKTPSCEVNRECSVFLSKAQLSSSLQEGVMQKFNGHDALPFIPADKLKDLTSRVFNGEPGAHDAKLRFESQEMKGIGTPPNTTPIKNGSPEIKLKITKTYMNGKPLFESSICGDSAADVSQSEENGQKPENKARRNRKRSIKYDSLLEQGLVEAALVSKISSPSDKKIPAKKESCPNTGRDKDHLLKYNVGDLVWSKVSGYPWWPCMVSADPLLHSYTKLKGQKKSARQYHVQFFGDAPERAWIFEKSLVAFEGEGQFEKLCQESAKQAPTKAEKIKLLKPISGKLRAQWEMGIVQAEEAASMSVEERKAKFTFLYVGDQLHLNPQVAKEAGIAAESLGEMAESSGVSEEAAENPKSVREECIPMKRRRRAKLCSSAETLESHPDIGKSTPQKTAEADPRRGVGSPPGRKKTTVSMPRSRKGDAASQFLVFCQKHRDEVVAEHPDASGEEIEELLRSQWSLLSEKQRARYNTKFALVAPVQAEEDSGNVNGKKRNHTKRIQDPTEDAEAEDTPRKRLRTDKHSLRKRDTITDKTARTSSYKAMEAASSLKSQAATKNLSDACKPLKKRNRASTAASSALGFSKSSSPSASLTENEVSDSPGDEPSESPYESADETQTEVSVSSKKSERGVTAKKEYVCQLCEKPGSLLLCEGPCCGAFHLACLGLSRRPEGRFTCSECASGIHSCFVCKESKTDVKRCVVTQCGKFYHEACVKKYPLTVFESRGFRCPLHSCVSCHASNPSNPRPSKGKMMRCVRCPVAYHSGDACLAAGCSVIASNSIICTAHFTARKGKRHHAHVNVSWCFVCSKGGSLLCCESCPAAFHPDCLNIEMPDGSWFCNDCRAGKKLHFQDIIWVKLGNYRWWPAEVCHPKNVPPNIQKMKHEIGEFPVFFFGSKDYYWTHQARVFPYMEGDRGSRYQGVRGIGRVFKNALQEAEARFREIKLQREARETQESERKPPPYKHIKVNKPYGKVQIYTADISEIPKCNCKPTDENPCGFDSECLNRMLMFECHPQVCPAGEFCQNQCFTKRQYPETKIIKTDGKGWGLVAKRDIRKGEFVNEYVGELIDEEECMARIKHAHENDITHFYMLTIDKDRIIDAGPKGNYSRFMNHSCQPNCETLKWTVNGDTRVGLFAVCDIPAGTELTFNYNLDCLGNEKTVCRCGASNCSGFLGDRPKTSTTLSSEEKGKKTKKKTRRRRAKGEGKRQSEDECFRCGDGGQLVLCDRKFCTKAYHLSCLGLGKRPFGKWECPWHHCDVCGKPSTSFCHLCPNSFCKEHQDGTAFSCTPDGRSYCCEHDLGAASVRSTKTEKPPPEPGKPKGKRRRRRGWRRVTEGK
Env fusion inh – inhibitors of HIV Env-mediated cell fusion | HeLa-JRFL Env/CEM21 cell fusion, luciferase | actives 1.1% (n = 360,000) | AID 651610 | inhibition, % at 12.3 µM;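 active means mean replicate inhibition score of at least 50 and every replicate individually at or above 50; inconclusive means only one of the two criteria met; inactive means mean below 50 and not all replicates reaching 50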;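 further: 0% = plate neutral controls and 100% = maraviroc near 300 nM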
PGC1a acetyl inh – PGC1a acetylation modulation, inhibitor mode. U2OS PGC1a acetylation, AlphaScreen anti-acetyl-lysine; with virally co-expressed GCN5 acetyltransferase. inhibition, % at 15.6 µM. actives 0.17% (n = 350,000). AID 651687;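 active means every replicate shows inhibition of at least 40%; inconclusive means mean inhibition at least 40% but some replicate below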;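 further: 0% = neutral control wells and 100% = positive control wells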
An asterisk follows results filed as active; u = inconclusive; x = no result given; ! = not active in a repeat; [ ] = another dose, or the depositor's remark.

SMILES | AF4-AF9 inh | GSIS activator | NSD2 HMT inh | Env fusion inh | PGC1a acetyl inh
CC(=O)Oc1ccccc1Cn1c(C)c(C(=O)NCc2cccc(Cl)c2)sc1=O | 2 | -28 | x | 59* | x
COc1ccccc1-c1cnc2c(c1)C(=O)N([C@@H](C)CO)C[C@@H](C)[C@H](CN(C)C(=O)CN(C)C)O2 | 1 | 13 | x | -19[16.7 µM] | 13
CCCNC(=O)c1ccc2c(c1)ncn2-c1cc(C)cc(C)c1 | 0 | 0 | -2 | 0 | 4
COc1ccc(S(=O)(=O)N(C)C[C@@H]2Oc3ccc(NC(=O)C4CCCCC4)cc3CC(=O)N([C@@H](C)CO)C[C@@H]2C)cc1 | 0 | -10 | x | 66*[16.7 µM] | 1
Cc1c(F)cccc1NC(=O)CCC(=O)O | x | x | 1 | -13 | 6
Cc1csc(CNc2ncnc3ccc(-c4ccc5c(c4)OCO5)cc23)c1 | 8 | 2 | x | 61* | 3
N#CCSc1nnc(-c2sc3ccccc3c2Cl)o1 | x | 8 | 2 | 79* | x
COCC#Cc1ccc2c(c1)O[C@@H](CN(C)C(C)=O)[C@@H](C)CN([C@H](C)CO)S2(=O)=O | -2 | 24 | x | 4[16.7 µM] | -2
CCOC(=O)c1sc2nc(C)nc(NCCc3ccccn3)c2c1C | -2 | -2 | 7 | 16 | x
Nn1cnc2c(c1=O)C1(CCCCC1)Cc1ccccc1-2 | x | 2 | 0 | 32 | x
CN(C)Cc1cn(CC[C@@H]2CC[C@@H](N)[C@H](CO)O2)nn1 | 1 | -3 | x | 49[16.7 µM] | 7
CCCCCCCCN1C(=O)[C@H](CC(=O)NCc2cccc3ccccc23)C[C@@]2(C(=O)OC)CC(C)(C)CC=C12 | x | -9 | x | 58* | x
COc1ccc(/C=C2/C(=O)N(c3ccccc3)N=C2C)cc1 | x | x | 12 | x | 10
O=C(Oc1ccccc1C(=S)N1CCOCC1)c1ccccc1 | -31 | 3 | -2 | -11 | 0
O=C(O)COc1ccc2c(c1)O/C(=C\c1cccs1)C2=O | u | -22 | -1 | -5 | -19
CCCCCCCCCCOC(=O)Cn1c(COc2cccc(C)c2)[n+](C)c2ccccc21 | 13 | 171* | 18 | 26 | x
CNC[C@H]1OCCCC[C@@H](C)Oc2ccc(NC(=O)Nc3ccc(F)cc3)cc2C(=O)N([C@@H](C)CO)C[C@@H]1C | 3 | -3 | x | -18[16.7 µM] | 3
O=C(O)C[C@@H]1C=C[C@H](NC(=O)Nc2ccccc2)[C@H](CO)O1 | -2 | 5 | x | 58*[16.7 µM] | 4
COc1ccc(Nc2nc(NC(C)C)nc3ccsc23)cc1OC | 11 | -1 | x | 37 | x
Cc1ccc(Cl)cc1Nc1nc(N2CCOCC2)nc(N2CCOCC2)n1 | 0 | x | -11 | 7 | x
Cc1ccc(S(=O)(=O)N2C[C@@H]3CCCC[C@@H]3[C@@H](C)[C@H]2c2cn(Cc3ccccc3)c3ccccc23)cc1 | -4 | x | x | 63* | x
Cc1nccn1CC(=O)c1ccccc1 | -1 | 4 | 1 | -12 | -4
O=C(NCC(=O)N1CCN(c2ncccn2)CC1)c1ccccc1OC(F)F | -2 | -2 | x | 86* | 1
O=C(c1cccc(F)c1)N1CC[C@@H]2[C@@H](CO)Nc3ccc(-c4ccccc4)cc3[C@@H]21 | 31* | -34 | x | x | -3
CN1CCN(S(=O)(=O)c2cc(C(F)(F)F)ccc2Cl)CC1 | -2 | 2 | -4 | 8 | 7
SMILES | AF4-AF9 inh | GSIS activator | NSD2 HMT inh | Env fusion inh | PGC1a acetyl inh
CC(C)CC#Cc1ccc2c(c1)O[C@@H](CN(C)Cc1ccc3c(c1)OCO3)[C@H](C)CN([C@H](C)CO)S2(=O)=O | 2 | 6 | x | 17[16.7 µM] | 53*
O=C1N/C(=C/c2ccsc2)C(=O)N1c1ccccc1 | -2 | 6 | -6 | -79 | -3
CCOc1ccc2nc(NCCNC(=S)NCCCN(C)C)c(C#N)cc2c1 | -7 | 2 | 6 | 17 | -4
Nc1ccn(C2OC(COP(=O)(O)O)C(O)C2O)c(=O)n1 (centres undefined) | -2 | 2 | 0 | 82* | -1
COC(=O)c1ccc(CNC(=O)CCc2c[nH]c3ccccc23)cc1 | 2 | 50* | -1 | -7 | x
CC(C)C#Cc1ccc2c(c1)O[C@@H](CN(C)Cc1ccccc1)[C@@H](C)CN([C@@H](C)CO)S2(=O)=O | 6 | -12 | x | 33[16.7 µM] | 99*
O=C(NCc1ccccc1)C1(C(F)(F)F)C/C(=C/CCO)CCCO1 (centres undefined) | -6 | -1 | x | -27 | x
COC(=O)c1ccc(NC(=O)c2ccc(CN3CCOCC3)cc2)cc1 | x | 22 | -1 | 84* | 20
COC(=O)C[C@H]1C=C[C@H](NC(=O)Cc2ccccc2)[C@@H](CO)O1 | -3 | 8 | x | -10 | x
COC(=O)C1CCCN1C(C(=O)NC1CCCCC1)c1ccc(Cl)cc1 (centres undefined) | 0 | -4 | x | 66* | 1
CCCCC1CCCC12NC(=O)NC2=O (centres undefined) | -11 | 15 | 0 | 3 | 10
CC(C)c1[nH]nc2c1C(C1C=CCCC1)C(C#N)=C(N)O2 (centres undefined) | 1 | -10 | 2 | 23 | x
NC(=O)COC(=O)CC(NC(N)=O)c1ccc(Cl)cc1 (centres undefined) | 5 | x | -2 | x | 107*
COc1ccc(NC(=O)N(C)C[C@H]2Oc3ncc(C#CC(C)C)cc3C(=O)N([C@@H](C)CO)C[C@@H]2C)cc1 | -6 | -6 | x | -15[16.7 µM] | 18
N=C1/C(=C/c2cccn2Cc2ccc(Cl)cc2)C(=O)N=C2SC=CN12 | x | 148* | 0 | 63* | x
CCN=C1S/C(=C/c2ccc(-c3ccc(Cl)cc3C(=O)O)o2)C(=O)N1CC | 0 | 88* | -3 | 12 | x
O=C(Nc1ccc2c(c1)OCO2)N1C[C@@H]2N[C@H](C1)C2c1ccc(C=Cc2ccccc2)cc1 (some centres undefined) | 56*! | 89*! | x | x | -8
COc1ccc(C=C(C#N)c2ccc(OC)cc2)cc1 | 20 | 22 | x | x | -10
CCC1(O)C(=O)OCc2c1cc1n(c2=O)Cc2cc3c(N)cccc3nc2-1 (centres undefined) | 0 | x | 2 | 68* | -2
CCCCn1c(=O)[nH]c(=O)c2c1nc(-c1ccc(-c3ccc(F)cc3)o1)n2C | x | -4 | -2 | 5 | x
CN(Cc1c(C(=O)N/N=C/c2ccccc2O)nnn1-c1nonc1N)C1CCCCC1 | -7 | 518* | -2 | -2 | 2
Nc1nnc(CC(=O)N/N=C/c2ccccc2OCc2ccc(F)cc2)s1 | 0 | -18 | 0 | 13 | 61*
Nc1cccc(S(=O)(=O)c2ccc(N)c(N)c2)c1 | -2 | -17 | 1 | -14 | 2
O=c1[nH]c2ccc(Br)cc2c(-c2ccccc2)c1N1CCOCC1 | 25* | x | x | 4 | 8
C(=N\n1cnnc1)/c1nc2ccccc2[nH]1 | x | x | 1 | x | -3
CCSc1ncnc2sc3c(c12)CCC3 | x | 43* | -1 | -78 | -19
CCOc1ccc(CCNC(=O)COC(=O)c2nccnc2N)cc1OCC | 2 | 51* | -1 | 7 | -13
Cc1ccsc1/C=N\Nc1cn[nH]c(=O)c1Cl | 3 | 16 | -7 | 56* | -8
NC(=O)c1ccc(N2CCCCC2)c(N2C(=O)CCC2=O)c1 | x | x | 1 | x | 2
